Test results from PubChem BioAssay (NCATS).
“And” between values parts separate entries of the source, which are not always exact repeats. Identical values can stand only once. Inconclusive results are not listed. The source made the active and inactive calls. Calls come from the whole dose curve; as a rule, active = well fitted cell-killing curve with a large enough effect; inconclusive = small, poorly fitted or top-dose-only effect, or effect the other way; inactive = no such curve, though single readings can be large or run the other way.

Test: Viability qHTS for spleen associated tyrosine kinase inhibitor (SYKi) naive MV4-11 cells (AID 1963823); note: nearly all actives have a fitted effect of over 40% in size
Settings: MV4-11 AML viability, CellTiter-Glo luminescence, 72 h; series mostly up to 45 µM; viability (% of control): at the top concentration
Excerpt: Department of Medicine, Hematology/Oncology
University Hospital Frankfurt, Germany.
Trials have shown promising clinical activity of the selective SYK inhibitor entospletinib in patients with high expressing HOXA9/MEIS1 acute leukemias. As the development of resistance mechanisms is a common problem in the use of targeted drugs, we performed a chemical library screen to identify drug sensitivities in SYK inhibitor resistant AML cells. […] Glucocorticoids are potent immunosuppressants which work in part by inhibiting the transcription of cytokine genes.
Described herein is a viability screen to look for activity in the SYK inhibitor naive cell line against four NCATS compound libraries (MIPE 5.0, NPC, NPACT, and Kinase) totaling 11372 compounds. Active hits were reacquired for confirmation and further secondary assay testing.
SEQUENCE No. (e.g., 1, 2, 3, etc.); […] (e.g., Cells, Incubation, Reagent, etc.); VALUE; DESCRIPTION.
1; Media; 2uL; white, solid-bottom Corning assay plate.
2; Compounds; 23nL; Echo acoustic dispenser.
3; Cell; 5uL; 500 cells per well.
4: Incubation; 72hr; 37 C, 5% CO2, 95% humidity.
5; Reagent; 3uL; CellTiter-Glo reagent (Promega).
6; Incubation; 10min; room temperature.
7; Detection; Luminescence; ViewLux plate reader (PerkinElmer).
NOTES (numbers refer to Sequence numbers above
1. Quantitative high-throughput screening (qHTS) of small molecule compounds was conducted on naive SYKi MV4-11 cell line.
2. Twenty-three nanoliter of small molecule compounds were added to each assay plates using the Echo acoustic dispenser (Beckman Coulter).
3. Cells were seeded into the assay plates at a final density of 500 cells in 5uL of media per well using the Multi-drop Combi dispenser.
4. Plates were covered with stainless steel gasketed lids and incubated for 72 hours at standard cell culture conditions.
5. Viability was assessed by adding 3uL of CellTiter-Glo detection reagent (Promega).
6. Plates were covered with gasket lids and incubated for 10 minutes at room temperature.
7. Luminescence was measured on a ViewLux plate reader (PerkinElmer).
Potency is the fitted concentration of half-maximal effect.

Row | SMILES | Potency | viability (% of control)
1 | CN1CCN(C(=O)CN[C@@H]2C[C@H]2c2ccc(OCc3ccccc3)cc2)CC1 | 25.9 µM (active) | 
2 | CCOc1ccc(-n2c([C@@H](C)N(Cc3cccnc3)C(=O)Cc3ccc(OC(F)(F)F)cc3)nc3ncccc3c2=O)cc1 | 18.4 µM (active) | 
3 | C=CC(=O)Nc1cccc(Oc2nc(Nc3ccc(N4CCN(C)CC4)cc3)nc3ccsc23)c1 | 2.63 µM (active) | 
4 | CN1CCN(c2nc(C3=C(c4c[nH]c5ccccc45)C(=O)NC3=O)c3ccccc3n2)CC1 | 206 nM (active) and 833 nM (active) | 
5 | C=C1[C@H]2CCC3[C@]4(C)CCC[C@@](C)(C(=O)O)C4CC[C@]3(C2)[C@H]1OC(C)=O (some centres undefined) |  | 72.9% (inactive)
6 | C/C=C(\C)C(=O)OC[C@H]1O[C@H](O[C@H]2O[C@H](CO)[C@@H](O)[C@H](O)[C@H]2O[C@@H]2O[C@H](CO)[C@@H](O)[C@H](O)[C@H]2O)[C@H](O[C@@H]2O[C@H](CO)[C@@H](O)[C@H](O)[C@H]2O)[C@@H](O)[C@@H]1O |  | 89.1% [at 17.3 µM] (inactive)
7 | C[C@@H]1O[C@@H](OC(=O)Cc2ccccc2)[C@H](O)[C@H](O)[C@H]1O |  | 77.3% (inactive)
8 | C=C1CC2[C@@]3(C)C=CC(=O)C(C)(C)C3=C(O)C(=O)[C@@]2(C)C2(C(=O)OC)C(=O)C(C)OC(=O)[C@@]12C (some centres undefined) | 10 µM (active) | 
9 | C[C@@H]1C(=O)OC2[C@H](O)[C@]34[C@H]5C[C@@H](C(C)(C)C)[C@]36[C@@H](OC(=O)[C@@H]6O)O[C@@]4(C(=O)O5)[C@]21O (some centres undefined) |  | 96.3% (inactive)
10 | COC(=O)Cn1nc(-c2cccc(OC)c2)c2ccccc21 |  | 85.2% (inactive)
11 | Cc1nc2c(-c3cnc(N)nc3)nc(N3CCOCC3)nc2n1C(C)C | 0.209 µM (active) | 
12 | CC(C)(C)[C@H](NC(=O)c1ccc(N)c(Cl)c1)C(=O)N1CCC[C@H]1C(=O)N[C@H](C#N)CC(=O)O |  | 83.7% (inactive)
13 | CC1(C)CC[C@]23CO[C@@]4(CCC5[C@@]6(C)CC[C@H](O[C@@H]7OC[C@H](O[C@@H]8O[C@H](CO)[C@@H](O)[C@H](O)[C@H]8O[C@@H]8OC[C@@H](O)[C@H](O)[C@H]8O)[C@H](O)[C@H]7O)[C@@](C)(CO)C6CC[C@@]5(C)[C@]4(C)CC2=O)[C@@H]3C1 (some centres undefined) | 3.1 µM (active) | 
14 | CC(=O)N/N=C/c1ccc([N+](=O)[O-])o1 | 18.8 µM (active) | 
15 | Cn1cc(-c2ccc(S(=O)(=O)n3ccc(/C=C/C(=O)Nc4ccccc4N)c3)cc2)cn1 | 651 nM (active) and 934 nM (active) | 
16 | COc1cc2c(cc1OC)CN(CCc1ccc(NC(=O)c3cc(OC)c(OC)cc3NC(=O)c3cnc4ccccc4c3)cc1)CC2 | inactive | 
17 | COc1ccc2c(c1)CCCC2=O |  | 94.9% (inactive)
18 | CC1=CC(=O)CC(C)(CO[C@@H]2O[C@H](CO)[C@@H](O)[C@H](O)[C@H]2O)C1(O)/C=C/C(C)=C/C(=O)O (some centres undefined) |  | 72.2% [at 17.3 µM] (inactive)
19 | CC(C)S(=O)(=O)c1ccc2nccc(Nc3ccc4scnc4c3)c2c1 | 8.2 µM (active) | 
20 | C=C1C(=O)O[C@@H]2[C@H]3O[C@]3(C)CC/C=C(\C)CC[C@@H]12 | 2.35 µM (active) | 

Row | SMILES | Potency | viability (% of control)
21 | Cc1c(-c2ccccc2)oc2c(C(=O)OCCN3CCCCC3)cccc2c1=O |  | 57.8% (inactive)
22 | CC(=O)c1[nH]cc(CCC(=O)O)c1CC(=O)O | 0.231 µM (active) | 
23 | CC1=NN(c2ccccc2)C(=O)C1 | 11.9 µM (active) | 
24 | C/C=C(\C)C(=O)O[C@H]1C=CC(=O)O[C@H]1/C=C/[C@H](O)[C@@H](C)O | 9.2 µM (active) | 
25 | C=CC(=O)Nc1cc(Nc2nccc(-c3cn(C)c4ccccc34)n2)c(OC)cc1N(C)CCN(C)C | 1.46 µM (active) | 
26 | COC1CC(O[C@H]2CC[C@]3(C)C4CC[C@]5(C)C(C6=CC(=O)OC6)=CCC56OC46CC[C@@H]3C2)OC(C)C1O[C@@H]1O[C@H](CO[C@@H]2O[C@H](CO)[C@@H](O)[C@H](O)[C@H]2O)[C@@H](O)[C@H](O)[C@H]1O (some centres undefined) | 1.55 µM (active) | 
27 | Fc1ccc(-c2nc(C3CCNCC3)sc2-c2ccnc(NC3CC3)n2)cc1 | 10.3 µM (active) | 
28 | CCOC(=O)[C@H](CCc1ccccc1)N[C@@H](C)C(=O)N1Cc2cc(OC)c(OC)cc2C[C@H]1C(=O)O |  | 58.9% (inactive)
29 | CC(C)C[C@@H]1NC(=O)[C@@H](Cc2ccccc2)NC(=O)C(CCCCCC(=O)C2CO2)NC(=O)[C@@H]2CCCCN2C1=O (some centres undefined) | 0.0252 µM (active) | 
30 | COc1cc(C)c(/C=C/C(C)=C/C=C/C(C)=C/C(=O)O)c(C)c1C | 2.35 µM (active) | 
31 | Cc1ccc(C(=O)c2ccc(CC(=O)O)n2C)cc1 |  | 76.3% (inactive)
32 | CN1C/C=C/CCOc2cccc(c2)-c2ccnc(n2)Nc2cccc(c2)C1 | 0.417 µM (active) | 
33 | C=C1CC2[C@]3(C)C(=C(O)C(=O)[C@@]2(C)[C@]2(C(=O)OC)C(=O)C(C)OC(=O)[C@@]12C)C(C)(C)C(=O)CC3O (some centres undefined) |  | 59.7% [at 17.3 µM] (inactive)
34 | O=C1NC(=O)/C(=C\c2ccc3nccc(-c4ccncc4)c3c2)S1 | 0.13 µM (active) | 
35 | CCCCCCCCCCCCCCCCO |  | 103% (inactive)
36 | CN(c1ccccc1CNc1nc(Nc2ccc3c(c2)CC(=O)N3)ncc1C(F)(F)F)S(C)(=O)=O | 0.291 µM (active) | 
37 | COc1ccc2cc1Oc1ccc(cc1)C[C@H]1c3c(cc4c(c3Oc3cc5c(cc3OC)CCN(C)[C@@H]5C2)OCO4)CCN1C | 11.9 µM (active) | 
38 | CC(C)(C)C1CCN(C(=O)n2ncc(C(O)(c3ccccc3)c3ccccc3)n2)CC1 | 20.6 µM (active) | 
39 | COc1ccc(C(=O)NCc2ccc(OCCN(C)C)cc2)cc1OC |  | 71.5% (inactive)
